The values that follow come from the supplement of paper PMC12636033.

± gives the standard deviation of the averaged measurements. The full ranking holds about 33,000 sequences; the median of “E-score (rank enrichment, -0.5 to 0.5)” is about -0.0068, and the highest 2% start at about 0.24. This is one part of a sample in which the highest values are shown more often than they occur.

The assay has as its system muMax20 (Max(13-93) K31hArg/K57hArg, M65Nle). Description: PBM 8-mer E-score (E-score (rank enrichment, -0.5 to 0.5)); higher = stronger preferential binding. As for the experimental part:
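Protein binding microarray (universal PBM chip covering all 10-mers in fixed probe flanks) with chemically synthesized human Max(13-93) bHLH-LZ analogs (not full-length Max) bearing noncanonical residues (hArg, Tha, Aib, Nle at 65) and aromatic Cys staples. Read-out per 8-mer (and its reverse complement): E-score (rank-based enrichment, -0.5 to 0.5) and Z-score of median probe intensity.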
Regarding ACGTGCAA, the “PBM 8-mer E-score” value turned out to be 0.251 ± 0.095.

For ACATGCAC, the “PBM 8-mer E-score” value was found to be 0.185 ± 0.034.

Consider CTTTCAAC, for which the “PBM 8-mer E-score” value was 0.0143 ± 0.071.

Turning to AAAAATCT, the “PBM 8-mer E-score” value was 0.0641 ± 0.091.

Take GCGTCAAA: the “PBM 8-mer E-score” value was determined as -0.0402 ± 0.15.

As to ACGCCATA, the “PBM 8-mer E-score” value stood at 0.0949 ± 0.073.

Regarding AATAAATC, the “PBM 8-mer E-score” value turned out to be 0.0155 ± 0.081.

In the case of CACGCGTA, the “PBM 8-mer E-score” value is 0.248 ± 0.051.

Take CAGATCTG: the “PBM 8-mer E-score” value was -0.123 ± 0.089.

For the sequence GACCGTGC, the “PBM 8-mer E-score” value stood at -0.11 ± 0.054.

Consider GTTATTTA, for which the “PBM 8-mer E-score” value was 0.222 ± 0.014.

As to CTCTAACC, the “PBM 8-mer E-score” value was found to be -0.0244 ± 0.061.

As for AAAACCTA, the “PBM 8-mer E-score” value is 0.269 ± 0.0045.

For the sequence GAATCCAC, the “PBM 8-mer E-score” value is 0.0142 ± 0.053.

In the case of CACTAGGG, the “PBM 8-mer E-score” value was determined as -0.0807 ± 0.033.

Regarding AGCAGTAA, the “PBM 8-mer E-score” value was -0.0641 ± 0.1.

With ATAATTTG, the “PBM 8-mer E-score” value was 0.167 ± 0.077.

For the sequence CTTTTTCA, the “PBM 8-mer E-score” value was determined as 0.0825 ± 0.076.

With ATAAAAGG, the “PBM 8-mer E-score” value was determined as 0.192 ± 0.058.

Regarding ACCATGTA, the “PBM 8-mer E-score” value is 0.0719 ± 0.046.

With ATCGGTTA, the “PBM 8-mer E-score” value was -0.0224 ± 0.05.

Turning to AGTAGTAA, the “PBM 8-mer E-score” value was 0.151 ± 0.057.

Take ACAATCAT: the “PBM 8-mer E-score” value came out at 0.273 ± 0.042.

Turning to AATACATT, the “PBM 8-mer E-score” value was 0.158 ± 0.021.

On to AGAATATA, for which the “PBM 8-mer E-score” value is 0.254 ± 0.039.

Consider ATAATACA, for which the “PBM 8-mer E-score” value is 0.281 ± 0.027.

Turning to GCGTGGAC, the “PBM 8-mer E-score” value is 0.0607 ± 0.05.

Regarding GATAACGC, the “PBM 8-mer E-score” value amounted to 0.105 ± 0.11.

On to ATATACTC, for which the “PBM 8-mer E-score” value worked out at 0.128 ± 0.077.

On to ATATTACC, for which the “PBM 8-mer E-score” value came to 0.244 ± 0.0062.

In the case of CATTGATC, the “PBM 8-mer E-score” value was 0.196 ± 0.028.

Turning to AGATGTGA, the “PBM 8-mer E-score” value was 0.11 ± 0.04.

As to CCAAATAC, the “PBM 8-mer E-score” value stood at 0.13 ± 0.031.

Consider ATGCTCGA, for which the “PBM 8-mer E-score” value is 0.0908 ± 0.059.

For CATCTTCC, the “PBM 8-mer E-score” value was 0.14 ± 0.005.

Regarding CCGTGGAC, the “PBM 8-mer E-score” value worked out at -0.13 ± 0.12.

Turning to AGGCACAA, the “PBM 8-mer E-score” value worked out at 0.00764 ± 0.053.

With ATACATAG, the “PBM 8-mer E-score” value was 0.181 ± 0.13.

As to GGAACGAC, the “PBM 8-mer E-score” value was determined as -0.0812 ± 0.036.

AAATTGTA: the “PBM 8-mer E-score” value came to 0.282 ± 0.017.

With TATACACA, the “PBM 8-mer E-score” value was 0.234 ± 0.038.

For the sequence ATAGAATG, the “PBM 8-mer E-score” value was 0.138 ± 0.018.

AGTATTTA: the “PBM 8-mer E-score” value was 0.222 ± 0.019.

ATCCTGAC: the “PBM 8-mer E-score” value was -0.115 ± 0.039.

As to ACGTGGAA, the “PBM 8-mer E-score” value was 0.195 ± 0.017.

Take ATTAAGCA: the “PBM 8-mer E-score” value was 0.105 ± 0.11.

For AAGTCATT, the “PBM 8-mer E-score” value turned out to be 0.131 ± 0.027.

For the sequence ATCTTGGC, the “PBM 8-mer E-score” value turned out to be -0.108 ± 0.011.

With AATTTTCG, the “PBM 8-mer E-score” value is 0.0133 ± 0.1.

For GGTGTGTA, the “PBM 8-mer E-score” value was 0.159 ± 0.11.

As for ATCGTAAG, the “PBM 8-mer E-score” value was 0.00053 ± 0.19.

ATATAAAG: the “PBM 8-mer E-score” value came out at 0.189 ± 0.0027.

For the sequence GGTCCAAC, the “PBM 8-mer E-score” value came to -0.234 ± 0.16.

As to AGCTCTCG, the “PBM 8-mer E-score” value was -0.155 ± 0.045.

In the case of ACTATGAT, the “PBM 8-mer E-score” value is 0.0767 ± 0.069.

Consider CTACATAG, for which the “PBM 8-mer E-score” value came to 0.138 ± 0.14.

Turning to TACATACA, the “PBM 8-mer E-score” value was 0.26 ± 0.025.

Take CAGTCACC: the “PBM 8-mer E-score” value was found to be -0.064 ± 0.14.

For the sequence AATAAACA, the “PBM 8-mer E-score” value was 0.171 ± 0.075.

In the case of AAAAAGAC, the “PBM 8-mer E-score” value is 0.0949 ± 0.026.

As for ACCTGTTG, the “PBM 8-mer E-score” value amounted to 0.112 ± 0.12.

ATCCTAGC: the “PBM 8-mer E-score” value stood at 0.247 ± 0.0046.

In the case of TGAGCGCA, the “PBM 8-mer E-score” value came out at -0.0144 ± 0.0021.

As to CTAGGTGA, the “PBM 8-mer E-score” value turned out to be 0.108 ± 0.032.

On to ACACTTCT, for which the “PBM 8-mer E-score” value worked out at -0.0487 ± 0.018.

As for CAGTTAGG, the “PBM 8-mer E-score” value is 0.0928 ± 0.049.

With ATGTATTG, the “PBM 8-mer E-score” value is 0.251 ± 0.048.

On to CGCGCTCA, for which the “PBM 8-mer E-score” value was found to be -0.127 ± 0.012.

Turning to GACATGGC, the “PBM 8-mer E-score” value is 0.0454 ± 0.031.

As for ACACGTAG, the “PBM 8-mer E-score” value amounted to 0.0342 ± 0.052.

With CGACGTGC, the “PBM 8-mer E-score” value turned out to be -0.0517 ± 0.017.

AATTGCCT: the “PBM 8-mer E-score” value amounted to 0.00671 ± 0.018.

As for TTAATTAA, the “PBM 8-mer E-score” value was determined as 0.324 ± 0.12.

Regarding AGGTTTCA, the “PBM 8-mer E-score” value was determined as -0.031 ± 0.018.

Turning to CCTCCACG, the “PBM 8-mer E-score” value came out at -0.0554 ± 0.048.

As to AATCACGA, the “PBM 8-mer E-score” value was 0.00734 ± 0.13.

For GCCCCTAC, the “PBM 8-mer E-score” value was 0.00167 ± 0.035.

With AATATATC, the “PBM 8-mer E-score” value was found to be 0.0912 ± 0.07.

In the case of CAAAGGCC, the “PBM 8-mer E-score” value came out at 0.0435 ± 0.035.

In the case of ATTGAGAC, the “PBM 8-mer E-score” value worked out at -0.0808 ± 0.13.

On to AGATATAT, for which the “PBM 8-mer E-score” value came out at 0.176 ± 0.023.

With AATATGTG, the “PBM 8-mer E-score” value was determined as 0.28 ± 0.094.

As to CACGTGAC, the “PBM 8-mer E-score” value turned out to be 0.459 ± 0.038.

Take GTATTATA: the “PBM 8-mer E-score” value is 0.256 ± 0.063.

Take TAATCACA: the “PBM 8-mer E-score” value stood at 0.264 ± 0.042.

As to ACGATTAA, the “PBM 8-mer E-score” value is 0.0506 ± 0.14.

As to CGCGAACC, the “PBM 8-mer E-score” value was -0.2495 ± 0.00081.
